An excerpt weighted towards active compounds, which were near 18% of everything screened.
DT40 TDP1 CPT: DT40-hTDP1 cell growth loss with CPT; chicken DT40 Tdp1-/-;hTDP1 cells + 20 nM CPT, ATP luminescence, 48 h; Potency, µM (series often up to 46.2 µM), actives largely listed as inhibitors; actives 12% (n = 420,000); AID 686979; note: nearly all actives have a fitted effect of over 55% in size
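Chicken DT40 Tdp1-/- cells stably complemented with human TDP1 were seeded at 400 cells/well in medium containing 20 nM camptothecin, exposed to pin-transferred compounds, and grown at 37 °C for at least 48 hr. Viability was read as ATP luminescence.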
VDR inh: inhibitors of human vitamin D receptor; P11473; VDR-SRC2-3 peptide fluorescence polarization, 2 h; Potency, µM, usual class: inhibitors; actives 0.93% (n = 400,000)
Target sequence (P11473 whole entry, looked up): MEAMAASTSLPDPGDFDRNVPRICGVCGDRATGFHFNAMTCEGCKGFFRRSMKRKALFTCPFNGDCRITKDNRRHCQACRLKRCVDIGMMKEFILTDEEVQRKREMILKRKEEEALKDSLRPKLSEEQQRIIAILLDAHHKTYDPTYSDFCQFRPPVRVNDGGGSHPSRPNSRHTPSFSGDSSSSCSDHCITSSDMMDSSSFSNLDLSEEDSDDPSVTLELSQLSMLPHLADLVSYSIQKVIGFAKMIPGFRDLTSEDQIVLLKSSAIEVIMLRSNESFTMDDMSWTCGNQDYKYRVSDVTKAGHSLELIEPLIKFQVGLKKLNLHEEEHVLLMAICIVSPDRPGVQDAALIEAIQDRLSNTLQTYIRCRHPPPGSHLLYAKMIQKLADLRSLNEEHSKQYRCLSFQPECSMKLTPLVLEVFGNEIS
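Compounds are added to VDR with labelled SRC2-3 coactivator peptide and held 2 h at room temperature. Inhibition of the VDR–peptide interaction is then read as a change in fluorescence polarization.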
TDP1 cell noCPT: qHTS for Inhibitors of human tyrosyl-DNA phosphodiesterase 1 (TDP1): qHTS in cells in absence of CPT. DT40 Tdp1-/- hTDP1 cells, no CPT, ATP luminescence, 48 h. actives 15% (n = 420,000). Potency, µM (top dose mostly 46.2 µM), most hits filed as inhibitors; note: nearly all actives have a fitted effect of over 55% in size
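Chicken DT40 Tdp1-/- cells complemented with human TDP1, screened without camptothecin (DMSO vehicle only), 400 cells/well. Compounds pin-transferred, cells incubated at 37 °C for at least 48 hr. Growth read as ATP-dependent luminescence (CellTiter-Glo, 30 min at RT).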
PLK1 PBD block: inhibitors of human PLK1 polo-box domain binding; actives 2.8% (n = 360,000); P53350; Plk1 PBD binding of FITC phosphopeptide, fluorescence polarization; Potency, µM, hits mostly inhibitors; note: series mostly up to about 57 µM; nearly all actives have a fitted effect of over 65% in size
TDP1 inh: TDP1 (human) enzyme inhibition; Q9NUW8; recombinant TDP1, AlphaScreen DNA substrate cleavage; Potency, µM (doses to about 130 µM), most hits filed as inhibitors; actives 0.28% (n = 350,000); AID 485290; note: nearly all actives have a fitted effect of over 40% in size
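AlphaScreen read-out: signal falls as enzyme removes the 3' tyrosine-FITC from a 5'-biotinylated DNA oligo (15 nM, 5 min, RT). Enzyme was E. coli-made recombinant Tdp1 at 1 nM, exposed to compound for 15 min beforehand; beads 10 ug/ml, 10 min.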
KAT2A inh: inhibitors of human GCN5L2 histone acetyltransferase; GCN5L2 HAT assay, ThioGlo1 CoA-SH fluorescence; actives 0.21% (n = 390,000); AID 504327; Q92830; Potency, µM (titrated, usually from 58.9 µM), actives largely listed as inhibitors
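GCN5L2 (20 nM) in 50mM HEPES pH 7.5, 0.1mM EDTA, 0.01% Tween-20 preincubated 15 min with compounds at room temperature. Reaction started with H3(1-25) 75uM, acetyl-CoA 70uM, ThioGlo1 50uM; CoA-thiol fluorescence (Ex340/Em540) read at 0 and 20 min.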
Hits are given with their value; – = inactive; ? = inconclusive; · = not tested or not shown; [ ] = another dose, or the depositor's remark. Calls come from the whole dose curve; as a rule, active = well fitted curve in the direction sought with a large enough effect; inconclusive = small, poorly fitted or top-dose-only effect, or another doubt; inactive = no such curve, though single readings can be large; an effect the other way counts as inactive or inconclusive.

SMILES	DT40 TDP1 CPT	VDR inh	TDP1 cell noCPT	PLK1 PBD block	TDP1 inh	KAT2A inh
CCCCC[C@@H]1[C@H]2[C@H]3C(=O)N(c4ccccc4)C(=O)[C@H]3CC(=O)[C@H]2[C@H](c2ccccc2)N1S(=O)(=O)c1ccc(C)cc1	–	·	–	–	·	·
N#Cc1cnc2c(-c3ccccc3)c(-c3ccccc3)nn2c1N	23.1µM	?	18.4µM	18.9µM	–	–
COCC(=O)N1CCC(Oc2ccc(C(=O)N3CCCCCCC3)cc2)CC1	?	–	13µM	–	–	–
CC(C)C[C@@H](CN1CCC[C@@H]1CN1C(=S)NC[C@@H]1Cc1ccc(O)cc1)N1C[C@H](Cc2ccc(O)cc2)N(CC2CCCCCC2)C1=S	18.4µM	·	16.4µM	–	·	·
Cn1cc(CN2C[C@H]3CC[C@H]2C3)c(-c2ccccc2F)n1	–	–	?	–	–	–
C=CCN(Cc1ccc(OC)c(OC)c1)C(=O)c1cc2cc(F)ccc2[nH]1	13µM	–	?	–	·	–
COc1ccc(N2CC(NC(=O)/C=C\c3ccc4c(c3)OCO4)CC2=O)cc1 (stereo unspecified)	–	–	–	·	–	–
Cc1ccc(/C=C/C(=O)NC(=S)Nc2ccccc2C(=O)NC2CCCCC2)cc1	13µM	–	12µM	–	–	–
CC(C)N(Cc1nc(-c2ccc(Cl)cc2)no1)C(=O)C(c1ccccc1)c1ccccc1	?	–	?	–	–	–
CC(C)C[C@H]1CNC(=S)N1CC1CCCN1C[C@H](Cc1ccccc1)N1C[C@H](Cc2ccccc2)N(CC2CCCCC2)C1=S (stereo partly specified)	?	·	?	–	·	·
COc1ccc(N(CC(=O)NN=C2CCN(C)CC2)S(=O)(=O)c2ccc(NC(C)=O)cc2)cc1	–	–	–	–	·	–
CCOC(=O)c1c(CCl)nc2ccccc2c1C	?	–	?	–	–	–
CCOC(=O)c1c(C)[nH]c(C)c1S(=O)(=O)N(C)CC(=O)Nc1ccccc1F	–	–	–	–	–	–
COc1cc([C@@H]2CC(=O)c3c(O)cc(O)cc3O2)ccc1O	·	–	·	·	–	–
Cc1onc(-c2c(Cl)cccc2Cl)c1COC(=O)c1ccc(Cl)cc1	–	–	–	–	·	–
CC(OC(=O)CC1CC2CCC1C2)C(=O)Nc1cccc(S(=O)(=O)N2CCOCC2)c1 (stereo unspecified)	–	–	–	–	–	–
CC(=C(CCOC(=O)C(C)C)SSC(CCOC(=O)C(C)C)=C(C)N(C=O)Cc1cnc(C)nc1N)N(C=O)Cc1cnc(C)nc1N	–	·	–	·	·	·
CC(=O)Oc1ccc(C23c4ccccc4C2(OC(C)=O)c2cc(OC(C)=O)ccc23)cc1 (stereo unspecified)	23µM	–	?	–	·	·
CC(C)(C)OC(=O)N1CCC[C@H]1C(=O)Nc1ccc(S(=O)(=O)C(F)F)cc1	13µM	–	?	–	·	–
CCc1nnc2n1N=C(c1ccc(Br)cc1)CS2	–	–	–	–	·	–
CCCC(=O)Nc1c(I)cc(I)c(C[C@H](CC)C(=O)O)c1I	·	–	·	·	·	–
COc1cc(CN(CCc2c(C)[nH]c3ccc(C)cc23)C(=S)NC(C)(C)C)cc(OC)c1OC	20.6µM	–	16.4µM	–	–	–
O=C(Cc1ccc(F)cc1)Nc1nnc(-c2ccc(F)cc2)o1	23µM	–	?	–	–	–
CCc1cc(=O)[nH]c(SCc2nc(-c3ccccc3C)no2)n1	?	–	?	·	–	–
CC(C)C(=O)N1c2ncnn2C2(CCCCC2)[C@@H]2CCCC[C@@H]21	16µM	–	10µM	·	–	–
CCOC(=O)C[C@H]1c2ccccc2S(=O)(=O)N1Cc1ccc(Cl)cc1	11µM	–	18µM	–	·	·
CCC1CN(CCC(=O)N2CCCN(C(=O)c3ccco3)CC2)Cc2cc(OC)ccc2O1 (stereo unspecified)	–[9.04 µM]	·	–	·	·	·
O=C(C1CCC(CNS(=O)(=O)c2ccc(Br)s2)CC1)N1CCN(c2ccccc2Cl)CC1 (stereo unspecified)	9.2µM	–	8.2µM	·	–[12.3 µM]	–
CCN(CC)S(=O)(=O)c1ccc(NC(=O)Nc2cccc(C(F)(F)F)c2)cc1	2.59µM	–	2.59µM	–	–	–
CCCCCCC#CC1C=CC(OC(C)=O)C(COC(C)=O)O1 (stereo unspecified)	·	·	·	·	–[21 µM]	·

Screening results deposited in PubChem BioAssay by National Center for Advancing Translational Sciences (NCATS).
